Measured values reported in publication PMC4336329 (PLoS ONE, 2015).
Hit rate of the full screen: of about 310,000 compounds, about 14,000 (4.5%) showed an effect of 50% or more. The effect is printed as a negative number. The full list was thinned out, with strong results kept by preference.

molecular target: human ether-à-go-go-related gene (hERG) potassium channel (human, UniProt Q12809); assay: primary screen, population patch clamp on CHO cells stably expressing hERG; higher = less effect of the substance
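Further: peak tail current of the secondary pulse compared with the same well before compound.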

human ether-à-go-go-related gene (hERG) potassium channel, sequence (Q12809 whole entry, looked up): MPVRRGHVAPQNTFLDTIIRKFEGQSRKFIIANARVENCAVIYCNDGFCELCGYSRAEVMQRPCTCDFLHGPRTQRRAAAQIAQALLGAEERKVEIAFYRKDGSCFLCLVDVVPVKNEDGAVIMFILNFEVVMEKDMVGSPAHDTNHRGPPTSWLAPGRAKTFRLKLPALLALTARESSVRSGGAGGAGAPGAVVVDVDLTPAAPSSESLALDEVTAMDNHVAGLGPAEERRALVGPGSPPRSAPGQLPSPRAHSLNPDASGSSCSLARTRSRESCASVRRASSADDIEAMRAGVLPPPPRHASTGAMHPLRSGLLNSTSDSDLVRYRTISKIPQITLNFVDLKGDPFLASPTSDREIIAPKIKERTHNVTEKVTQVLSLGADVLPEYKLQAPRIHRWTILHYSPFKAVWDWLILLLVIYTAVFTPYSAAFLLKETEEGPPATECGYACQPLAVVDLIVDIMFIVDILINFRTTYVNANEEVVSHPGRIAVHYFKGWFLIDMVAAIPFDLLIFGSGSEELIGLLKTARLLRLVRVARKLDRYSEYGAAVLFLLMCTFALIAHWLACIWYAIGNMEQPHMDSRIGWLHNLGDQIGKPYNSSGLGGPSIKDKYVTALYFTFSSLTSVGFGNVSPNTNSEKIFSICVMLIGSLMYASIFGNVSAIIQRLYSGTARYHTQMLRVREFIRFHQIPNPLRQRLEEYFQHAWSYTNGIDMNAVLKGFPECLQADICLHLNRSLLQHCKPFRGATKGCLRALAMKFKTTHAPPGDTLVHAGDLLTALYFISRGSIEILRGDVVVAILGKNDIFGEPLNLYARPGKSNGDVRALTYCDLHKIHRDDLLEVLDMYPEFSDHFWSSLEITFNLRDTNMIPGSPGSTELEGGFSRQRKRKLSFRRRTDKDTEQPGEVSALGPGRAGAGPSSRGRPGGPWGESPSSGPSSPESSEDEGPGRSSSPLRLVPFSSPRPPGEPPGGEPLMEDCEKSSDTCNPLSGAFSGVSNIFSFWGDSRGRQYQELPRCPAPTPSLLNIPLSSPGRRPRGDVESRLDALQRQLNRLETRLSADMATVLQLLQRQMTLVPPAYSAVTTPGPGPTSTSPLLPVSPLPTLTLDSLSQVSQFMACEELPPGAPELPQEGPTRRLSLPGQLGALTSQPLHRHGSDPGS

Row | SMILES | hERG current change (%, negative = inhibition) at 10uM [%]
1 | Cc1cc(C)c(CN2CCC(n3nccc3NC(=O)C3CCOC3)CC2)cc1C (stereo not drawn) | -19
2 | COc1ccc(CC(=O)Nc2cccc(-c3nnc(-c4cccc(C)c4)o3)c2)cc1OC | 11.3
3 | CC(=O)NCCC(=O)Nc1cc(S(=O)(=O)N2CCOCC2)ccc1Oc1ccccc1 | -8.45
4 | CNC1=C(N(C(C)=O)c2ccc(Br)cc2)C(=O)c2ccccc2C1=O | 11.5
5 | CN(C)C(=O)c1cc(C(=O)c2ccccc2Cl)c[nH]1 | 11.8
6 | O=C(NC1CC2CCCC(C1)N2Cc1cccs1)c1ccc([N+](=O)[O-])cc1 (stereo not drawn) | -84.3
7 | c1coc(CNc2c3c(nc4ncnn24)CCC3)c1 | -29.6
8 | Cc1cc(C)nc(SC(C)CNS(=O)(=O)c2ccccc2)n1 (stereo not drawn) | 0.485
9 | O=C(COC(=O)c1c[nH]c2ccccc12)Nc1ccc([N+](=O)[O-])cc1 | -0.338
10 | Cc1ccc(S(=O)(=O)NCCC(=O)OCC(=O)NC(=O)c2cccn2C)cc1 | -12.5
11 | CC1CC(C)CN(C(=S)SCc2nc(N)nc(Nc3ccccc3)n2)C1 (stereo not drawn) | -6.04
12 | O=C(O)/C=C\C(=O)O.OCCN1CCN(C2CCC(c3ccc(F)cc3)c3ccc(F)cc32)CC1 (stereo not drawn) | -44.5
13 | COCCOC1CCN(Cc2cn(Cc3ccccc3)nc2-c2cc3ccccc3o2)CC1 | -67
14 | Cc1ccc(C(=O)N/C(=C\c2ccc(-c3ccccc3[N+](=O)[O-])o2)C(=O)NCCN(C)C)cc1 | -55.4
15 | COc1ccc(N(CC(=O)Nc2cccc([N+](=O)[O-])c2C)S(C)(=O)=O)cc1OC | -7.79
16 | COc1ccccc1CNC(=O)c1cccc2c1C(=O)N(Cc1cccnc1)C2 | -70.1
17 | c1ccc(COc2ccc(-c3csnn3)cc2)cc1 | -3.17
18 | CCOc1ccc2ccccc2c1/C=N/NC(=O)c1c(C)cc(C)[nH]c1=O | 0.637
19 | O=C(NC1CCCCC1)c1ccccc1NC(=O)C1CC(=O)N(c2ccccc2)C1 (stereo not drawn) | -76.8
20 | O=C(C(=O)N1CCN(Cc2ccc3c(c2)OCO3)CC1)c1c[nH]c2ccccc12 | -11.6
21 | OCCC1CN(Cc2cccc(-n3cccn3)c2)CCN1Cc1ccccc1 (stereo not drawn) | -44.8
22 | Cc1cccc(NC(=O)CSCC(=O)Nc2cc(Cl)ccc2N2CCN(C)CC2)c1 | -72.8

Row | SMILES | hERG current change (%, negative = inhibition) at 10uM [%]
23 | COc1cccc(CN2CCN(CC#Cc3ccccc3)CC2CCO)c1 (stereo not drawn) | -30.6
24 | NNC(=O)c1ccc(Cn2cc(Br)cn2)cc1 | -2.07
25 | Cn1c(CC(=O)Nc2ccccc2F)nnc1SCC(=O)NC1CCCC1 | 11
26 | COC(=O)C(C(=O)OC)=C(/C=C/C=C/N(C)C)N(C)C | 13.9
27 | Cn1c(COc2ccc([N+](=O)[O-])cc2)nnc1SCC(N)=O | 1.54
28 | Cc1cc(S(=O)(=O)Nc2ccc(C(=O)N3CCN(C(=O)c4ccco4)CC3)cc2)ccc1F | -64.4
29 | O=C(NC1CC2CCCC(C1)N2Cc1ccc(F)cc1)c1ccc(F)cc1 (stereo not drawn) | -70.8
30 | O=C(O)C(=O)O.O=S(=O)(c1ccc(Cl)cc1)N(CCCN1CCOCC1)Cc1cccs1 | -63.7
31 | COc1cccc(C(=O)NCC(c2ccco2)N2CCc3ccccc3C2)c1 (stereo not drawn) | -17
32 | O=C(C1CCN(Cc2cccs2)CC1)N1CCN(Cc2ccc3c(c2)OCO3)CC1.O=C(O)C(=O)O | -14.5
33 | CN(CC(=O)Nc1ccccc1Br)C(=O)C1CCN(C(=O)c2ccc(Cl)cc2)CC1 | -50.1
34 | O=C(O)c1ccccc1C1Nc2ccccc2C(=O)N1CCCN1CCOCC1 (stereo not drawn) | 18.4
35 | Cc1nn(Cc2ccc(F)cc2Cl)c(C)c1[N+](=O)[O-] | -1.01
36 | Cc1ccccc1CC(=O)Nc1ccc2c(C)cc(=O)oc2c1 | -15.3
37 | COc1ccc(/C=C/CN2CCN(Cc3ccccc3)C(CCO)C2)cc1 (stereo not drawn) | -51.9
38 | COc1ccc(-n2c(SCc3ccc(C#N)cc3)nnc2-c2ccccn2)cc1 | -58.3
39 | COc1ccc(CCNC(=O)/C(C#N)=C/c2ccc(OCC(=O)NCC3CCCO3)cc2)cc1OC (stereo not drawn) | 11.7
40 | CCOC(=O)N1CCN(S(=O)(=O)c2ccc(C(=O)N(CCN(CC)CC)c3nc4c(C)cccc4s3)cc2)CC1.Cl | -24.3
41 | COc1cccc(-c2nc(CS(=O)(=O)CC(=O)NCCc3ccccc3)c(C)o2)c1 | 0.232
42 | COc1ccc(C(=O)Nc2cccc(NC(=O)c3cccs3)c2)cc1OC | 8.5
43 | Cl.O=C(CN1CCN(C2CCCCC2)CC1)Nc1ccc(Br)cc1 | -70
44 | O=C(/C=C\c1ccc(-c2cccc([N+](=O)[O-])c2)o1)N1CCOCC1 | -10.2

Row | SMILES | hERG current change (%, negative = inhibition) at 10uM [%]
45 | Cc1ccc(C)c(N2CCN(C(=O)c3ccc4nc(-c5ccco5)c(-c5ccco5)nc4c3)CC2)c1 | 21.1
46 | CCOC(=O)c1cnc(SCC(=O)N2CCN(C(=O)c3ccco3)CC2)nc1N | -29.3
47 | c1ccc(-c2cc(N3CCOCC3)nc(-c3ccccc3)n2)cc1 | -5.46
48 | COC(=O)c1cc(S(=O)(=O)N2CCC(C)CC2)ccc1F | -18
49 | CC(C(=O)Nc1ccccc1-c1ccccc1)N1CCN(C(=O)c2ccccc2)CC1 (stereo not drawn) | -66.9
50 | COc1ccccc1NC(=O)c1cc(=O)[nH]c2ccccc12 | 33.4
51 | COc1ccc(CNC(=O)CN2CCC(C(=O)c3ccc(OC)cc3)CC2)cc1 | -58
52 | COC(=O)CSc1nc(C2CC2)nc2ccccc12 | -11.5
53 | CN(C)c1ccc(NC(=O)C2C3C=CC(C3)C2C(=O)O)cc1 (stereo not drawn) | 7.65
54 | CC1(C)[C@H]2CC=C(CN3CCC(N4CCC(C(=O)N5CCCC5)CC4)CC3)[C@@H]1C2 | -25.1
55 | CCOc1ccc(/C=C2\SC(=S)N(CCC(=O)O)C2=O)cc1 | 3.03
56 | C=CCn1c(SCc2ccccc2)nc2c1c(=O)[nH]c(=O)n2C | -21.6
57 | COc1ccc(CCNCc2ccc(SC)cc2)cc1 | -73.2
58 | COc1ccc(-c2cc(C(=O)N(C)CCc3ccc(OC)c(OC)c3)c3ccccc3n2)cc1 | -29.4
59 | Cn1cc([C@@H]2C[C@H]3CN(Cc4cccc(Cl)c4)C(=O)[C@]34CCCN24)c2ccccc21 | -72.7
60 | O=C(Cn1c(=O)n(Cc2ccc3c(c2)OCO3)c(=O)c2ccccc21)N1CCCc2ccccc21 | 4.46
61 | Cc1ccccc1-c1nnc(SCC(=O)NCc2ccc3c(c2)OCO3)n1C | -8.1
62 | COc1cc(OC)c(C2SCCS2)c(OC)c1 | 2.14
63 | COc1ccc(NCc2nn(CC(=O)c3ccc(Br)cc3)c3[n+]2CCCCC3)cc1.[Br-] | 10.1
64 | COc1cc(OC)cc(-c2nnc(SCC(=O)N3CCOCC3)o2)c1 | 9.82
65 | Cc1ccc2c(c1)NCCO2 | 4.46
66 | CCCCOc1ccc(C(=O)NCC(=O)N(C)CC(=O)Nc2ccc(N3CCOCC3)cc2)cc1 | -27.4

Row | SMILES | hERG current change (%, negative = inhibition) at 10uM [%]
67 | O=C(CSc1nc(O)c(C2CCCCC2)c(=O)[nH]1)Nc1ccc(F)cc1 | 22.4
68 | Cc1c(C)c2cc3c(C)coc3cc2oc1=O | 10.5
69 | O=C(NC1CC2CCCC(C1)N2Cc1cccs1)N1CCOCC1 (stereo not drawn) | -6.2
70 | COC(=O)c1c(NC(=O)C2(C)Cc3ccccc3C(=O)O2)sc2c1CCCC2 (stereo not drawn) | 12.7
71 | COc1ccc(NC(=O)c2cc3ccccc3[nH]2)cc1 | 15.4
72 | Cc1cc(C)cc(NC(=O)CSc2ccc(-c3cccs3)nn2)c1 | -52.2
73 | COc1ccc(Nc2nc(C)c(-c3ccccc3)s2)cc1 | 14.9
74 | COc1ccccc1N1CCN(C(=O)COc2ccc(S(=O)(=O)NC(C)C)cc2)CC1 | -4.64
75 | COC(=O)C(C)N(c1ccc(C)cc1)S(=O)(=O)c1c(C)[nH]c(=O)[nH]c1=O (stereo not drawn) | 1.72
76 | CCc1nn(-c2cc(Oc3cccc4ccccc34)nc(-c3ccccc3)n2)c(N)c1C#N | 23.3
77 | CCS(=O)(=O)c1ccc2oc(Nc3cccc(OC)c3)nc2c1 | 9.78
78 | CCCCNC(=O)C1c2ccccc2C(=O)N(c2ccc(OC)cc2)C1c1ccc(OC)cc1 (stereo not drawn) | -18.6
79 | Cc1ccc(C2NC(=O)NC3=C2CCc2ccccc23)cc1 (stereo not drawn) | 2.59
80 | CN(C)/C=N/C(=S)Nc1cc(Cl)cc(Cl)c1 | 27.2
81 | CCOC(=O)c1cccc(OCC(O)CNCCOc2ccccc2F)c1 (stereo not drawn) | -63
82 | COC(CNC(=O)c1ccc2c(c1)ncn2C1CCCCCC1)OC | 4.09
83 | CCOC(=O)C(Cc1c(F)cccc1F)(NC(C)=O)C(=O)OCC | 8.41
84 | CCCOc1ccc(/C(O)=C2/C(=O)C(=O)N(CCCOC)C2c2ccncc2)cc1 (stereo not drawn) | -53.1
85 | O=C(c1ccccc1Br)N1CCC(c2nc3ccccc3s2)CC1 | -35.1
86 | O=C(NC1CCN(Cc2ccccc2)CC1)c1c(F)cccc1F | -24.4
87 | Nc1c(C(=O)NCCN2CCOCC2)c2nc3ccccc3nc2n1CCc1ccccc1F | -27.2
